The record followed here is PubChem BioAssay (Tox21).

A short description of test [1]: qHTS assay to identify small molecule antagonists of the estrogen related receptor (ERR) signaling pathway from Tox21 library - cell viability counter screen (AID 1224834). Also: nearly all actives have a fitted effect of over 30% in size. The gist of the method:
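Seeded ERR cells were rested 6 h at 37 C/5% CO2 before compounds, positive and negative controls or DMSO were added. Incubation continued for 17.5 h, and viability was then quantified by CellTiter-Fluor fluorescence.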
(Quantitative high-throughput screening tests each substance at several concentrations.)

Test [2] concerns the target Luciferin 4-monooxygenase (Photinus pyralis) (UniProt P08659). As to the kind of experiment: qHTS assay to identify small molecule inhibitors of firefly luciferase (AID 1224835). Also: series mostly up to about 120 µM; nearly all actives have a fitted effect of over 25% in size. In a few lines: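 Biochemical qHTS: compounds run as interplate titrations against purified firefly enzyme, with D-luciferin and ATP each at its KM concentration. Light output recorded by CCD imaging.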

Test [3] in a line: qHTS assay to identify small molecule agonists of the constitutive androstane receptor (CAR) signaling pathway - cell viability counter screen (AID 1224836). Also: series mostly up to about 92 µM; nearly all actives have a fitted effect of over 45% in size. In a few lines:
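Fluorescence from CellTiter-Fluor indicates live cells after 23 h exposure. The human hepatoma line expresses hCAR and a CYP2B6-2.2kb reporter. Incubation medium contains 0.75 uM PK11195 (final).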

Test [4] is described as follows: qHTS assay to identify small molecule antagonists of the constitutive androstane receptor (CAR) signaling pathway - cell viability counter screen (AID 1224837). Also: series mostly up to about 92 µM; nearly all actives have a fitted effect of over 45% in size. The gist of the method:
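To flag cytotoxic false antagonists, HepG2 hCAR/CYP2B6-2.2kb cells were treated 23 hr with 15-concentration compound series and 50 nM CITCO at 37 C/5% CO2; CellTiter-Fluor fluorescence was the measured end point.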

Test [5] addresses Nuclear receptor subfamily 1 group I member 3 (Homo sapiens) (UniProt Q14994). The test can be described thus: qHTS assay to identify small molecule antagonists of the constitutive androstane receptor (CAR) signaling pathway (AID 1224838).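 Also: HepG2 cells stably expressing hCAR with CYP2B6 luciferase reporter stimulated by CITCO; nearly all actives have a fitted effect of over 40% in size.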 In a few lines:
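Human hepatoma HepG2 cells expressing hCAR and a CYP2B6 promoter (2.2 kb) luciferase construct; compound titration (15 points) with 50 nM CITCO final, 24 h at 37 C/5% CO2; luminescence via ONE-Glo after 30 min at room temperature.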

For test [6] the target is unchanged. The test can be described thus: qHTS assay to identify small molecule agonists of the constitutive androstane receptor (CAR) signaling pathway (AID 1224839). Also: nearly all actives have a fitted effect of over 15% in size. Also: potency is read from the fitted curve at half-maximal effect.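 As to activation: HepG2 cells stably carrying human CAR and a CYP2B6 luciferase reporter; series mostly up to about 92 µM.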 The gist of the method: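 Stable hCAR/CYP2B6-2.2kb HepG2 line in DMEM with 10% FBS; compounds (15 concentrations) and 0.75 uM PK11195 final, 24 h at 37 C/5% CO2, then ONE-Glo luminescence after 30 min.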

Test [7] can be described thus: qHTS assay to identify small molecule antagonists of the estrogen related receptor signaling pathway with the pleiotropic PPARgamma coactivator (PGC) from Tox21 10K library - cell viability counter screen (AID 1224840; active = well fitted cell-killing curve with a large enough effect in the repeat runs, not every such curve was filed as active; also: nearly all actives have a fitted effect of over 40% in size). The gist of the method:
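Seeded PGC/ERR cells (2,000/well, 6 h, 37 C/5% CO2) get compound by pin tool; 17.5 h incubation at 37 C; CellTiter-Fluor added, 30 min, fluorescence measured.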

Test [8] can be described thus: qHTS assay to identify small molecule antagonists of the estrogen related receptor signaling pathway with the pleiotropic PPARgamma coactivator (PGC) from Tox21 10K library (AID 1224841; call rule not given here; also: series mostly up to about 92 µM; actives are mostly falling curves and most rising ones were filed inactive; nearly all actives have a fitted effect of over 50% in size). The gist of the method:
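Test chemicals dissolved in DMSO were applied to pre-incubated (6 h) PGC/ERR cells at 2,000 cells/well for an 18 h, 37 C treatment; reporter luminescence was then read using One-Glo.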

A short description of test [9]: qHTS assay to identify small molecule agonists of the estrogen related receptor signaling pathway with the pleiotropic PPARgamma coactivator (PGC) from Tox21 10K library (AID 1224842). Also: nearly all actives have a fitted effect of over 15% in size. In a few lines: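 PGC/ERR reporter cell line, 2,000 cells per well, incubated 6 h at 37 C before 23 nL compound in DMSO was added. After 18 h at 37 C, One-Glo luminescence read following 30 min at room temperature.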

In test [10] the target is Thyrotropin receptor (Homo sapiens) (UniProt P16473). As to the kind of experiment: qHTS assay to identify small molecule agonists of the thyroid stimulating hormone receptor (TSHR) signaling pathway (AID 1224843; calls by dose curve; also: nearly all actives have a fitted effect of over 45% in size). The gist of the method:
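HEK293/TSHR, 800 cells/well; cpd 30 min RT; add cAMP-d2 + anti-cAMP-cryptate, 1 h RT; fluorescence read on plate reader. 15-pt titration, n=3.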

Test [11] is described as follows: qHTS assay to identify small molecule agonists of the hypoxia (HIF-1) signaling pathway - cell viability counter screen (AID 1224844; calls by dose curve; also: nearly all actives have a fitted effect of over 50% in size). The gist of the method: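 HRE-bla ME-180; 0.5% dFBS; cpd 17 h, 37C, 5% CO2; CellTiter-Glo lum., 30 min RT, post-FRET read, same wells.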
Test [12] is described as follows: qHTS assay to identify small molecule agonists of H2AX (AID 1224845; active = well fitted activation curve with a large enough effect in the signal ratio in the repeat runs, not every such curve was filed as active; the % refers to the signal ratio). In a few lines: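 Wild-type CHO-K1 cells, plated overnight, exposed 3hr at 37C to 15 concentrations (0.76% DMSO final). Lysed, then HTRF anti-pH2AX (S139) cryptate and anti-H2AX-d2 antibodies, 24 hr room temperature; 665/620 nm emission read.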
Test [13] is described as follows: qHTS assay to identify small molecule agonists of the hypoxia (HIF-1) signaling pathway (AID 1224846; active = well fitted activation curve with a large enough effect in the signal ratio in the repeat runs, not every such curve was filed as active; the % refers to the signal ratio). The gist of the method:
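Reporter induction in HRE-bla ME-180 cells is taken as agonism: cells sit 5 hrs after plating, receive compounds or DMSO only, incubate 17 hrs at 37C under 5% CO2, and are loaded with CCF4-AM for beta-lactamase FRET measurement.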

The nature of test [14]: qHTS assay to identify small molecule antagonists of the estrogen related receptor (ERR) signaling pathway from Tox21 library (AID 1224848). Also: nearly all actives have a fitted effect of over 50% in size. In a few lines:
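Compounds dissolved in DMSO are pin-transferred onto ERR reporter cells (2,000 per well) that have settled for 6 h at 37 C. Plates then incubate 18 h at 37 C before ONE-Glo luciferase reagent and a luminescence read 30 min later.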

A short description of test [15]: qHTS assay to identify small molecule agonists of the estrogen related receptor (ERR) signaling pathway from Tox21 library (AID 1224849; calls by dose curve; also: nearly all actives have a fitted effect of over 15% in size). The gist of the method: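 Tox21 compounds tested for ERR agonism in an NTP reporter cell line: 18 h treatment at 37 C, then ONE-Glo luminescence.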
The nature of test [16]: qHTS RealTime-Glo MT Cell Viability Assay in HepG2 cells - 24 hour (AID 1224867). Also: nearly all actives have a fitted effect of over 50% in size. Also: potency is read from the fitted curve at half-maximal effect. The gist of the method:
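Compound treatment began 5 h after plating HepG2 cells (600/well) with NanoLuc luciferase and prosubstrate. Plates stayed at 37 C for 40 h; luminescence was captured at six time points, 0 h through 40 h.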

Test [17] is described as follows: A CellTox Green Cytotoxicity Assay to monitor cytotoxicity in HEK293 cells - 0 hour (AID 1224869). Also: nearly all actives have a fitted effect of over 50% in size. In a few lines: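 Tox21 screen in HEK293: membrane-impermeant cyanine dye fluoresces on binding dead-cell DNA; compound pinned 5 h post-seeding, plates held at 37 C, signal read repeatedly through 40 h.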
Test [18] in a line: qHTS assay to identify small molecule agonists of H2AX - cell viability counter screen (AID 1224847; calls by dose curve; also: top concentration of the series differs between compounds; nearly all actives have a fitted effect of over 30% in size). The gist of the method:
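Viability of CHO-K1 (wild type) cells after 3 hr compound exposure was measured by CellTiter-Glo luminescence.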

The nature of test [19]: qHTS RealTime-Glo MT Cell Viability Assay in HEK293 cells - 32 hour (AID 1224868). Also: nearly all actives have a fitted effect of over 50% in size. Also: potency is read from the fitted curve at half-maximal effect. The gist of the method:
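Quantitative high-throughput screen of the Tox21 10K library in HEK293: cells and RealTime-Glo reagents plated together, compound added at 5 h, luminescence monitored through 40 h at 37 C.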

Where “and” joins values, the source holds several entries; their conditions need not be identical. Equal entries are not always repeated. Inconclusive results are not listed. Some compounds were tested as several samples or in several runs, with calls that do not always agree. Calls of active or inactive are those of the source. Unless noted, calls follow the shape of the dose curve; as a rule, active = well fitted curve in the direction sought with a large enough effect in the repeat runs; inconclusive = weak or mixed curves; inactive = no such curve, though single readings can be large; an effect the other way counts as inactive or inconclusive.

Sequence of Thyrotropin receptor (Homo sapiens) (P16473 whole entry, looked up): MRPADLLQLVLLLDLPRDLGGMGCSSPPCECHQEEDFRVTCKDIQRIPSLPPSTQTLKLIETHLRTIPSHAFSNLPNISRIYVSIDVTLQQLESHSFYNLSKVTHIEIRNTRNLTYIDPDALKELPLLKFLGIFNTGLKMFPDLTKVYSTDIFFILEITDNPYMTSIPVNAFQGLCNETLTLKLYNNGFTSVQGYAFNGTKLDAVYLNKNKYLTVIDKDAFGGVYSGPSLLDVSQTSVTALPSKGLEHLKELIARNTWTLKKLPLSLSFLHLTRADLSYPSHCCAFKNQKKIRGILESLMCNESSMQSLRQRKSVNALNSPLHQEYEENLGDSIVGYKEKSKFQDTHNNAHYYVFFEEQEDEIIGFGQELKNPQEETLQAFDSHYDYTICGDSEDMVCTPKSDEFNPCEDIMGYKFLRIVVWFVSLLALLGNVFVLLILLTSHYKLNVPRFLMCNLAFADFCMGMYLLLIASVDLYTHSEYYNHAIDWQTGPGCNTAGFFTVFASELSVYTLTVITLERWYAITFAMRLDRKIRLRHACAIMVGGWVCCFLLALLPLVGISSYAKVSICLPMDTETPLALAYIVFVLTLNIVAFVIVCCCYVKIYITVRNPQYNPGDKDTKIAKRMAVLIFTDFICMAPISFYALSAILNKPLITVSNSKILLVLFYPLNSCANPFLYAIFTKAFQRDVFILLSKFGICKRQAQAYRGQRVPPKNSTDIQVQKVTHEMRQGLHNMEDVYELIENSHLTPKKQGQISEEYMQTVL
Sequence of Luciferin 4-monooxygenase (Photinus pyralis) (P08659 whole entry, looked up): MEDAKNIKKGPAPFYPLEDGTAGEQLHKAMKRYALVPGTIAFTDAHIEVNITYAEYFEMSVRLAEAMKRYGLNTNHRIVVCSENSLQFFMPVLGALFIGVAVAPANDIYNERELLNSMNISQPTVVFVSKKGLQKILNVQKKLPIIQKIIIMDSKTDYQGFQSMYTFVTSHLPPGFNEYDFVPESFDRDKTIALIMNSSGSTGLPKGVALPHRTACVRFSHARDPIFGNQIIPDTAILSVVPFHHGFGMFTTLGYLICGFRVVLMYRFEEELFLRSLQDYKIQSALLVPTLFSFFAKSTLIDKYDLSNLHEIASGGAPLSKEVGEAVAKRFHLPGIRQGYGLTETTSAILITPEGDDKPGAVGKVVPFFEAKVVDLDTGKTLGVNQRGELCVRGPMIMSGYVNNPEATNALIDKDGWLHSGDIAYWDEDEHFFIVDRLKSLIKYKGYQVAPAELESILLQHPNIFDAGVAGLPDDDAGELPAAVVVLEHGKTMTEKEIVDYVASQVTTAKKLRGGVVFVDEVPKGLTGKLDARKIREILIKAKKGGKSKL
Sequence of Nuclear receptor subfamily 1 group I member 3 (Homo sapiens) (Q14994 whole entry, looked up): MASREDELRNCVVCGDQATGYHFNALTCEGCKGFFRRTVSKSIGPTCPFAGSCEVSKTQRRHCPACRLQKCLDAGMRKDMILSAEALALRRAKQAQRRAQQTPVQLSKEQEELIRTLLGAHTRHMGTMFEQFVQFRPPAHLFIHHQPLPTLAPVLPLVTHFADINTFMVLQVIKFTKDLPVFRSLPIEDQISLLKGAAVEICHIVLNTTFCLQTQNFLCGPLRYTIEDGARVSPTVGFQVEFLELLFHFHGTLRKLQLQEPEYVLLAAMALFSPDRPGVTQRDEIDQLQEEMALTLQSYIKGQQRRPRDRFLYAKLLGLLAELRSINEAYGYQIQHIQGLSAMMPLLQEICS

In the case of `O=C(O)Cn1c(=O)n(Cc2ccc(Br)cc2F)c(=O)c2ccc(Cl)cc21`, the Potency entry in [1], in [2], in test [3], in test [4], in [6] and in test [7] was “inactive” in each case. Moreover, in test [8], the Potency entry is “inactive”. In addition, the compound was called inactive in test [5], in test [9], in test [10], in test [11], in [12] and in [13]. Besides, the compound was called inactive in [14], in [15] and in [17]. Besides, the Potency in test [16] is 38.9 µM (active).
On to `CC(C)OP(=O)(CP(=O)(OC(C)C)OC(C)C)OC(C)C`, for which the Potency entry in [1], in test [2], in [3], in test [4], in test [6] and in [7] was “inactive” throughout. Further, in [19], the Potency entry was “inactive”. Besides, the outcome in test [5], in test [11], in test [12], in [13], in test [18] and in test [17] was inactive.
Take `O=C1c2ccccc2CCc2ccccc21`: the Potency result in test [1], in test [2], in test [3], in [4], in test [7] and in test [8] was “inactive” throughout. Further, the Potency result in test [16] and in [19] was “inactive” in each case. Besides, the compound was called inactive in [5], in [9], in test [10], in test [11], in [13] and in test [14]. In addition, the result in test [15] and in test [17] was inactive. Moreover, the Potency in test [6] was 31.3 µM (active) and 26.6 µM (active).
Consider `OC1C(O)C(O)C(O)C(O)C1O` (centres undefined), for which the Potency entry in [1], in [2], in test [3], in test [4], in [7] and in test [19] was “inactive” throughout. The result in test [10], in test [11], in test [12], in test [13], in [18] and in test [17] was inactive.
`O=c1[nH]cnc2[nH]ncc12`: the Potency entry in test [1], in test [2], in test [3], in test [4], in [6] and in [7] was “inactive” throughout. For the same compound, the Potency entry in test [16] and in test [19] was “inactive” throughout. The compound was classed as inactive in test [5], in test [11], in test [12], in test [18] and in test [17].
Consider `CC(=O)OC1CC(C)OC(C)O1` (centres undefined), for which the Potency result in test [1], in [2], in test [3], in test [4], in test [6] and in test [7] was “inactive” in each case. The Potency result in test [8], in [16] and in test [19] was “inactive” each time. Further, the outcome in test [5], in test [9], in test [11], in test [12], in [13] and in test [14] was inactive. For the same compound, the compound was called inactive in test [15] and in test [17].
Take `Brc1ccc(Br)c(Br)c1`: the Potency result in [1], in [2], in test [3], in test [4], in [7] and in test [16] was “inactive” each time. Also, the Potency result in [19] is “inactive”. For the same compound, the call in test [10], in test [11], in test [12], in [13], in test [18] and in test [17] was inactive.
`C=CCc1ccc(OC)c(OC)c1`: the Potency entry in [1], in [2], in test [3], in test [4], in test [7] and in test [16] was “inactive” throughout. Further, the Potency result in test [19] was “inactive”. Besides, the call in test [10], in [11], in test [12], in test [13], in test [18] and in test [17] was inactive.
For the compound `CC(C)CC(=O)CC(C)CC(C)C` (centres undefined), the Potency entry in test [2], in [3], in test [4], in [6], in [7] and in test [8] was “inactive” each time. Moreover, in test [16], the Potency result was “inactive”. The call in test [5], in [9], in test [11], in test [12], in test [13] and in [14] was inactive. The result in [15] and in test [17] was inactive. For the same compound, the Potency entry in test [19] was “inactive and 17.4 µM (active)”.
With `COCCOC(=O)c1ccccc1C(=O)OCCOC`, the Potency entry in [1], in test [2], in test [3], in test [6], in test [7] and in [19] was “inactive” in each case. For the same compound, the outcome in test [5], in [10], in test [11], in test [12], in [13] and in [18] was inactive. Moreover, the call in test [17] was inactive.
